Reference: patent publication US20060069055, “Delivery of polynucleotides” (published 2006)

The sequences below were run against NF-kB p65/p50 heterodimer (Homo sapiens, UniProt Q04206;P19838 Q04206:1-551,P19838:1-433) (assay: EMSA). Conditions: protein: extract; tags: nuclear extract of LPS-stimulated THP-1 cells; dsDNA, one strand shown.
NF-kB p65/p50 heterodimer, sequence (Q04206 whole entry, chain 1 of 2): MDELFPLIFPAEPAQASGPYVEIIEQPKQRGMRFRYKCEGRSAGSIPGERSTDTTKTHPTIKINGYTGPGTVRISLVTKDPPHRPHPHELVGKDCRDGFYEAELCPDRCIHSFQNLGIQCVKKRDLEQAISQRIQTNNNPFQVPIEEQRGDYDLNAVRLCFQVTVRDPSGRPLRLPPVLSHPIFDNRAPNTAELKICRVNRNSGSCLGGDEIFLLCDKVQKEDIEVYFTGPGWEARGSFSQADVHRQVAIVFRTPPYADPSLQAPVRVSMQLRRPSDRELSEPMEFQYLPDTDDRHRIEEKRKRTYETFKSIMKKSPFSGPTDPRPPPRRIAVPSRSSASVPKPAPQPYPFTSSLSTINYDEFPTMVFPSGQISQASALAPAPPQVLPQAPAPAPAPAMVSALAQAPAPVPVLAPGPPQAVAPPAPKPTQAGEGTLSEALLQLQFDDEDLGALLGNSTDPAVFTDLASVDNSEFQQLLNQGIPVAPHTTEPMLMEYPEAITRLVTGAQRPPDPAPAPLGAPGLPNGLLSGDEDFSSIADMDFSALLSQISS
NF-kB p65/p50 heterodimer, sequence (P19838 1-433, chain 2 of 2): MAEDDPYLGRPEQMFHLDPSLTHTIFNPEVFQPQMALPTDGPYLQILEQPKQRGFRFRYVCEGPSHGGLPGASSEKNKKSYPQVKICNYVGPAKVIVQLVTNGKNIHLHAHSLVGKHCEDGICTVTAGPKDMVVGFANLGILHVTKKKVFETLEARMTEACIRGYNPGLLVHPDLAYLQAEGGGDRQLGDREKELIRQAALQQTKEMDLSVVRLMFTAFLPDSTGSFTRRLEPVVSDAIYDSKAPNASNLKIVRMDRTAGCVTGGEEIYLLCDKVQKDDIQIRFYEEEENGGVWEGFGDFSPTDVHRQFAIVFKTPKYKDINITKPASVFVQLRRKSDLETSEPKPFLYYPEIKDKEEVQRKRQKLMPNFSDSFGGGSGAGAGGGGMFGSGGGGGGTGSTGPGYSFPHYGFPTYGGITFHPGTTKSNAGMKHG
Source text: The EMSA assay was employed to characterize oligonucleotide decoys for the NF-κB transcription factor. […] Using the above modified oligonucleotides to compete for binding for the above-mentioned NF-κB family members, it was possible to compare the binding affinity of these oligonucleotides against the high affinity radiolabeled probe and each other. This assay has also enabled the design of a decoy which selectively binds particular members of the NF-κB family. By using increasing concentrations of various oligonucleotides, it was observed that, by deleting or changing targeted residues in the binding site, it was possible to specifically decrease the binding of the decoy molecule to p50/p50 homodimers, while retaining the affinity for p65/p50 and cRel/p50 heterodimers.
The NF-κB gel shift assays (EMSA) were performed as follows. A double-stranded oligonucleotide containing a consensus NF-κB binding site (5′ […].GGC 3′) (SEQ ID NO: 26) was end-labeled with γ³²P-ATP using T4 Polynucleotide Kinase (Promega). One microgram of a nuclear extract prepared from LPS stimulated THP-1 cells (human monocyte cell line) was incubated with 35 fmol of radiolabeled probe in the presence or absence of competing unlabeled NF-κB double-stranded oligonucleotides (dsODN) or scrambled dsODN. The incubations were carried out at room temperature for 30 minutes in a 20 μl reaction volume composed of 10 mM Tris-HCl pH 8, 100 mM KCL, 5mM MgC12, 2mM DTT, 10% Glycerol, 0.1% NP-40, 0.025% BSA and 1 μg Poly-dIdC. The reactions were loaded onto a 6% polyacrylamide gel, subjected to electrophoresis and dried. The dried gels were imaged and quantitated using a Typhoon 8600 Phosphorlmager (Amersham) and ImageQuant software. The identity of the NF-κB proteins contained in complexes bound to the radiolabeled oligonucleotide probe were identified by pre-incubating the reactions for 5 minutes with individual antibodies specific for each member of the NF-κB family prior to the addition of the radiolabeled probe.
In the case of AGTTGAGGATTTCCCAGGC, the IC50 is reported as 54 fold molar excess.
Sequence TTGAGGACTTTCCAGGC has an IC50 of 87 fold molar excess.
In the case of TCGGACTTTCCTC, the IC50 is reported as 81 fold molar excess.
For AGTTGAGGATTTCCAGGC, the IC50 was 73 fold molar excess.
With TGAGGACTTTCCAGGC the IC50 was 93 fold molar excess.
TTGAGGACTTTCCAGGCTC gave an IC50 of 87 fold molar excess.
TCGGATTTCCTC was tested, and the IC50 was 74 fold molar excess.
Work on ATGGACTTTCCGT yielded an IC50 of 72.5 fold molar excess.
TGAGGACTTTCCAGGCTC showed an IC50 of 92 fold molar excess.
